# Laboratory results taken from PubChem BioAssay (EPA / NIEHS).
# Where “and” joins values, the source holds several entries; their conditions need not be identical. Equal entries are not always repeated. Inconclusive results are not listed. Calls of active or inactive are those of the source. Rule for the calls, unless noted: active = hit-call score of the fitted dose curve at least 0.9, where 1 is the maximum; inconclusive = response in the unintended direction; inactive = score below 0.9.
# How the values were obtained:
# [1] = CCTE_Mundy_HCI_iCellGluta_NOG_NeuriteLength: CCTE's Neurite Outgrowth Assay in iCellGluta cells for Neurite Length, Mundy Lab (AID 2284318)
# How it was run: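 Automated high-content imaging of betaIII-tubulin (Alexa Fluor-488) and Hoechst-stained cells gave neurite length, normalized to the DMSO baseline.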
# TTR (gene 7276) = test: CCTE_GLTED_hTTR_0.5uM: CCTE's human Transthyretin (hTTR) Inhibition Assay, with 0.5uM TTR, Great Lakes Toxicology and Ecology Division (GLTED) Lab (AID 2284320; active = hit-call score of the fitted dose curve at least 0.9, where 1 is the maximum; inactive = score below 0.9)
# How it was run: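 Probe (ANSA) displacement from 0.5 uM human transthyretin was followed by fluorescence (ex 380, em 475) after a 2 h incubation with chemical. Activity was scored as signal loss and fitted positively relative to DMSO.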
# [2] = CCTE_Mundy_HCI_iCellGluta_NOG_NeuronCount: CCTE's Neurite Outgrowth Assay in iCellGluta cells for Neuron Count, Mundy Lab (AID 2284340);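 note: cells fixed about 48 h after compound addition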
# How it was run: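 Neuron count read by automated high-content imaging of Hoechst 33342 and betaIII-tubulin/Alexa Fluor-488 labelling in human iPSC glutamatergic neurons. Activity fitted relative to DMSO.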
# [3] = CCTE_Mundy_HCI_iCellGluta_NOG_NeuriteCount: CCTE's Neurite Outgrowth Assay in iCellGluta cells for Neurite Count, Mundy Lab (AID 2284342);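 note: chemical exposure about 48 hours starting 2 hours after plating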
# [4] = CCTE_Deisenroth_5AR_NBTE_donor: CCTE's 5alpha-reductase NanoBRET Target Engagement Assay […], Deisenroth Lab (AID 2284319; active = hit-call score of the fitted dose curve at least 0.9, where 1 is the maximum; inactive = score below 0.9); conditions: actives raise or lower the signal
# How it was run: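 Donor NanoLuc luminescence at 460-20 nm is the read-out, serving artifact detection. Transiently expressed SRD5A2-NanoLuc in HEK293T; 5 h total chemical exposure, testosterone tracer added for the final 2 h; fitting bidirectional relative to DMSO baseline.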
# [5] = CCTE_Deisenroth_5AR_NBTE_acceptor: CCTE's 5alpha-reductase NanoBRET Target Engagement Assay - Autofluorescence Screen, Deisenroth Lab (AID 2284321; active = hit-call score of the fitted dose curve at least 0.9, where 1 is the maximum; inactive = score below 0.9;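 note: compound fluorescence in the acceptor channel under 460 nm excitation flags autofluorescence artifacts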); conditions: actives raise or lower the signal
# How it was run: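 Chemicals diluted to a nominal 100 uM in DMSO were scanned at 460 nm excitation. Samples were read in three independent runs (n=3). Gain or loss of acceptor signal was fitted relative to DMSO.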
# SRD5A2 (gene 6716) = test: CCTE_Deisenroth_5AR_NBTE_ratio: CCTE's 5alpha-reductase NanoBRET Target Engagement Assay - Ratio, Deisenroth Lab (AID 2284322; active = hit-call score of the fitted dose curve at least 0.9, where 1 is the maximum; inactive = score below 0.9); conditions: actives raise or lower the signal
# How it was run: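 HEK293T cells transiently expressing an SRD5A2-NanoLuc fusion (20 h post-transfection) were exposed to test chemical (10 nM - 29.9 uM, 8 points) for 3 h, then testosterone tracer for a further 2 h. Acceptor/donor BRET ratio was fitted bidirectionally against DMSO baseline.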
# [6] = TAMU_PeakParms_SingleDonor1434_Asystole: Texas A&M University (TAMU) 1.5-hr Human Induced Pluripotent Stem Cell (iPSC)-derived Cardiomyocytes Calcium (Ca+2) Flux Assay for Cardiotoxicity: Asystole (quiescence of beating) (AID 2284328)
# How it was run: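 Average Ca2+-flux peak frequency (beats/s) was recorded in single-donor iPSC-derived cardiomyocytes after 90 min exposure (0.2–100 uM final, 0.5% DMSO). Asystole POD set as EC95 against DMSO, no preprocessing.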
# [7] = system: Brachyury (BRA) Protein Expression, Deisenroth Lab, TBXT (gene 6862); test: CCTE_Deisenroth_DEVTOX-GLR_legacy_Bra: (Legacy) CCTE's DevTox GLR-Endo Assay Evaluation of Brachyury (BRA) Protein Expression, Deisenroth Lab (AID 2284329; active = hit-call score of the fitted dose curve at least 0.9, where 1 is the maximum; inactive = score below 0.9)
# How it was run: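 Percent Bra-positive cells, scored by high-content imaging against a threshold of 5x BMAD over the undifferentiated control median, with the 0.2% DMSO median subtracted. RUES2-GLR cultures were dosed twice at 24 h intervals across a 48 h differentiation, at 1 nM–200 uM in ten steps, with n=4 replicates.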
# [8] = CCTE_Deisenroth_DEVTOX-GLR_legacy_CellCount: (Legacy) Viability Assessment in CCTE's DevTox GLR-Endo Assay, Deisenroth Lab (AID 2284331; active = hit-call score of the fitted dose curve at least 0.9, where 1 is the maximum; inactive = score below 0.9); conditions: actives raise or lower the signal
# How it was run: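 Nuclei count by fluorescence high-content imaging (5 fields/well) after 48 h differentiation of RUES2-GLR cells. Two exposures, 24 h apart; 1 nM - 200 uM series; n=4. Bidirectional fit vs DMSO.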
# [9] = IUF_NPC1_cytotoxicity_72hr: Cytotoxicity Assessment at 72 hours in the Leibniz Research Institute for Environmental Medicine (IUF) Neural Progenitor Cell Proliferation Assay (NPC1) (AID 2284332);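 note: rising LDH signal means more cytotoxicity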
# How it was run: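 Cytotoxicity by LDH membrane-integrity assay on medium supernatants, fluorescence via resazurin reduction, after 3-day single exposure of primary hNPC spheres at 37C, pH 7.2-7.6 with growth factors. Fitted upward against baseline.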
# [10] = system: SRY-box transcription factor 17 (SOX17) Protein Expression, Deisenroth Lab, SOX17 (gene 64321); test: CCTE_Deisenroth_DEVTOX-GLR_legacy_Sox17: (Legacy) CCTE's DevTox GLR-Endo Assay Evaluation of SRY-box transcription factor 17 (SOX17) Protein Expression, Deisenroth Lab (AID 2284341; active = hit-call score of the fitted dose curve at least 0.9, where 1 is the maximum; inactive = score below 0.9); conditions: actives raise or lower the signal
# How it was run: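 RUES2-GLR human pluripotent cells, seeded 24 h, then differentiated 48 h in defined media with two chemical exposures 24 h apart (1 nM - 200 uM, 10 points). Sox17+ fraction from high-content fluorescence imaging; bidirectional fit versus 0.2% DMSO.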
# [11] = system: SRY-box transcription factor 2 (SOX2) Protein Expression, Deisenroth Lab, SOX2 (gene 6657); test: CCTE_Deisenroth_DEVTOX-GLR_legacy_Sox2: (Legacy) CCTE's DevTox GLR-Endo Assay Evaluation of SRY-box transcription factor 2 (SOX2) Protein Expression, Deisenroth Lab (AID 2284346; active = hit-call score of the fitted dose curve at least 0.9, where 1 is the maximum; inactive = score below 0.9)
# How it was run: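 Percent Sox2-positive cells was scored by high-content imaging of 5 fields per well. Positivity cutoff was 5x BMAD over the directed endoderm control, and the DMSO median was subtracted. Cells were RUES2-GLR, dosed twice at 24-h intervals over 48 h of differentiation (1 nM-200 uM).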
# SERPINA7 (gene 6906) = test: CCTE_GLTED_hTBG: CCTE's human Thyroxine-binding Globulin (TBG) Inhibition Assay, Great Lakes Toxicology and Ecology Division (GLTED) Lab (AID 2284343);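 note: active chemicals lower fluorescence versus DMSO baseline by displacing probe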
# How it was run: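 Cell-free displacement of the fluorescent probe ANSA from human thyroxine-binding globulin after 2 h exposure. Read-out at ex 380/em 475 nm; DMSO baseline.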
# [12] = VALA_TUBIPS_Antagonist_CellCount: Viability Assessment in the VALA Sciences human iPS-derived Endothelial Tubule Formation (TUBIPS) Antagonism Assay (AID 2284335)
# [13] = VALA_MIGHUV1_ScratchOnly_WoundArea: VALA Sciences human Umbilical Vein Endothelial Cell Migration (MIGHUV) Assay, Area of Scratch Wound Inhibited Recovery (AID 2284336)
# How it was run: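 Wound area remaining after 24 h recovery imaged by Hoechst nuclear fluorescence in scratched HUVEC cultures, chemicals added within 30 min of scratching across a 6-point series. Gain of signal fitted against 0.1% DMSO; cytochalasin D positive control.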
# [14] = VALA_TUBHUV_Agonist_TubuleLength: VALA Sciences human Umbilical Vein Endothelial Tubule Formation (TUBHUV) Agonism Assay (AID 2284337)
# How it was run: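 Tubule length quantified by CD31 immunofluorescence imaging after fixation. HUVEC-HDF co-cultures (1:3) pre-grown 3 days with 10 ng/ml VEGF, then dosed 3 days in VEGF medium; 0.1 % DMSO vehicle baseline.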
# [15] = VALA_TUBIPS_Agonist_CellCount: Viability Assessment in the VALA Sciences human iPS-derived Endothelial Tubule Formation (TUBIPS) Agonism Assay (AID 2284338)
smiles,measurement,setting,value
FC(F)=C(F)C(F)(F)C(F)(F)C(F)(F)C(F)(F)C(F)(F)C(F)(F)F,outcome,[1],inactive
same,AC50,TTR (gene 7276),62.1 µM (active)
same,outcome,[2],inactive
same,outcome,[3],inactive
O=S(=O)(O)c1ccc(N=Nc2c(O)ccc3cc(S(=O)(=O)O)ccc23)cc1,AC50,[4],36.5 µM (active)
same,outcome,[5],inactive
same,AC50,SRD5A2 (gene 6716),61.8 µM (active)
COc1cc2c(c(OC)c1OC)-c1ccc(OC)c(=O)cc1[C@@H](NC(C)=O)CC2,outcome,[6],inactive
Nc1ccn([C@@H]2O[C@H](CO)[C@@H](O)[C@@H]2O)c(=O)n1,AC50,[1],741 nM (active) and 1.09 µM (active)
same,AC50,[7],0.152 µM (active)
same,AC50,[8],0.259 µM (active)
same,outcome,[9],inactive
same,AC50,[2],415 nM (active) and 814 nM (active)
same,AC50,[10],0.554 µM (active)
same,AC50,[3],959 nM (active) and 1.04 µM (active)
same,AC50,[11],0.937 µM (active)
CCCCCCCC/C=C\CCCCCCCC(=O)OC[C@@H](O)[C@H]1OC[C@H](O)[C@H]1O,outcome,[4],inactive
same,outcome,[5],inactive
same,outcome,SRD5A2 (gene 6716),inactive
CCCCCCCCCCCCCCCCOS(=O)(=O)O,AC50,SERPINA7 (gene 6906),2.91 µM (active)
OC(O)(C(F)C(O)(O)C(F)(F)F)C(F)(F)F,outcome,[1],inactive
same,outcome,[2],inactive
same,outcome,[3],inactive
O=C(NO)C1(NS(=O)(=O)c2ccc(Oc3ccc(F)cc3)cc2)CCOCC1,outcome,SERPINA7 (gene 6906),inactive
C=CCc1cc(S(=O)(=O)c2ccc(O)c(CC=C)c2)ccc1O,AC50,SERPINA7 (gene 6906),1.47 µM (active)
NNC(=O)c1ccncc1,outcome,[7],inactive
same,outcome,[8],inactive
same,outcome,[10],inactive
same,outcome,[11],inactive
OCCNCCO,outcome,[12],inactive
same,outcome,[13],inactive
same,outcome,[14],inactive
same,outcome,[15],inactive
CCCCCOC(C)=O,outcome,[4],inactive
same,outcome,[5],inactive
same,outcome,SRD5A2 (gene 6716),inactive
NC(=O)N1c2ccccc2C=Cc2ccccc21,AC50,[8],67 µM (active)
same,AC50,[10],100 µM (active)
same,AC50,SERPINA7 (gene 6906),30.5 µM (active)
same,outcome,[11],inactive
